PubChem BioAssay AID540333 (Southern Research Specialized Biocontainment Screening …, 2011)
About 320 (3.2%) of roughly 10,000 compounds were called active. Shown is part of a subset that was picked to be rich in actives. Values without a mark were called inactive. Cut-off read from the data, not from the text of the source: active = CPE inhibition mostly above about 9.1% (no sharp cut-off); inactive = mostly below about 7.2%.

assay: Dengue virus cytopathic effect inhibitors, cell-based, CPE readout, HTS (AID 540333); details: Dengue virus CPE inhibition in host cells, at 20 µM; hits give high values

Row | SMILES | CPE inhibition
1 | Nn1cnc2c(c1=O)C1(CCCCC1)Cc1ccccc1-2 | 0.27%
2 | O=C(Cc1ccc(Br)cc1)N1CCN(c2ccccn2)CC1 | inactive
3 | Cc1cc(C)cc(N(C(=O)Cn2nnc(-c3ccccc3)n2)C(C(=O)NC2CCCCC2)c2ccccn2)c1 (centres undefined) | 2.08%
4 | CC1=NN(c2ccccc2)C(=O)/C1=C\c1cc(C)n(-c2ccccc2)c1C | 1.6%
5 | N#C/C(=C\c1ccc(OC(=O)c2ccc(Br)s2)cc1)c1nc2ccccc2[nH]1 | 8.02%
6 | CCOC(=O)C1=C(Nc2ccccc2)CC(C)(O)C(C(=O)OCC)C1c1ccc(Cl)cc1 (centres undefined) | 26.4% (active)
7 | COc1ccc(NS(=O)(=O)c2ccc3nc(COc4ccc(Cl)c(C)c4)[nH]c3c2)cc1 | 1.16%
8 | O=C(Nc1ccc(Cl)cc1)c1cccc(N2C(=O)C3C4CCC(C4)C3C2=O)c1 (centres undefined) | 2.71%
9 | COc1ccc(/C=N/N2CCN(C3c4ccccc4-c4ccccc43)CC2)cc1OC | 0.5%
10 | Cc1ccc(CN2C(=O)C(CC(C)C)Nc3ncnc(N4CCN(c5ccccc5)CC4)c32)cc1 (centres undefined) | 37.1% (active)
11 | Cc1ccc(C)c(NC(=O)COC(=O)c2cccc3c2C(=O)c2ccccc2C3=O)c1 | 0.805%
12 | Cc1cc(NC(=O)CCc2ccccc2)c([N+](=O)[O-])cc1C | inactive
13 | CCOC(=O)C1=C(C)N(Cc2ccccc2)C(=O)NC1c1ccccc1OS(=O)(=O)c1ccccc1[N+](=O)[O-] (centres undefined) | 14.2% (active)
14 | CN(C)/N=C/c1ccc(Sc2ccc([N+](=O)[O-])cc2[N+](=O)[O-])o1 | 2.35%
15 | O=C(NC1CCCc2ccccc21)c1ccc(Br)cc1 (centres undefined) | 3.09%
16 | CCOCCCNC(=O)/C(C#N)=C/c1ccc(-c2ccc(S(=O)(=O)N3CCOCC3)cc2)o1 | 0.33%
17 | COc1ccc(NS(=O)(=O)c2cccc(NC(=O)CCC(=O)c3ccc(Cl)cc3)c2)cc1 | 17.3% (active)
18 | COc1ccc(N(CC(=O)Nc2cccc([N+](=O)[O-])c2C)S(C)(=O)=O)cc1OC | inactive
19 | COc1ccc(NC(=O)CCC(=O)c2cccs2)cc1S(=O)(=O)Nc1ccc(Cl)cc1 | 0.325%
20 | CCCCc1nn2c(N)c(/C=C3\C=Nc4ccccc43)c(=O)nc2s1 | inactive

Row | SMILES | CPE inhibition
21 | CCC(C)NC(=S)N1CCN(C(c2ccccc2)c2ccccc2)CC1 (centres undefined) | 11% (active)
22 | C=CCN1c2ccccc2[C@]23C[C@@H](C(=O)OC)N(C(=O)NC4CCCC4)C2=NC(C(=O)OC)=C(C(=O)OC)[C@H]13 | 0.19%
23 | Cc1ccc(NS(=O)(=O)c2ccc3c(c2)C(=O)c2ccccc2C3=O)c(C)c1 | 4.82%
24 | O=C(NCc1ccccc1)/C(=C/c1ccc(OC(F)F)cc1)c1ccccc1 | 9.52% (active)
25 | CCCCC[C@H]1CN(CCCC)C(=O)[C@@H]1CC(=O)NCc1ccccc1 | 3.67%
26 | O=C(O)CC(CC(=O)O)c1ccsc1 | inactive
27 | Cc1nc2sc(C(c3ccc(F)cc3)N3CCN(C(=O)c4ccco4)CC3)c(O)n2n1 (centres undefined) | 0.39%
28 | CCOC(=O)C(=O)NNc1ccc(C)cc1 | inactive
29 | COc1ccc(C(=O)n2cc(C(=O)c3cc(C)ccc3O)cn2)cc1OC | 14.3% (active)
30 | Cc1ccccc1OCCNC(=O)/C=C/c1ccccc1 | inactive
31 | CC(=O)NS(=O)(=O)c1cccnc1Nc1cccc(Cl)c1C | 1.49%
32 | CC1CCCC(NC(=O)COC(=O)c2cccc(NS(=O)(=O)/C=C/c3ccccc3)c2)C1C (centres undefined) | inactive
33 | CC(C)c1ccc(NC(=S)NCCc2c[nH]c3ccccc23)cc1 | inactive
34 | Cc1c(-c2ccc(Br)cc2)nc2ccccn12 | 1.3%
35 | Cc1ccc(CNC(=O)c2cc(-c3ccccc3)nn2CC2CC(c3cccnc3)=NO2)cc1 (centres undefined) | inactive
36 | Cc1ccc(C)c2[nH]c(=O)c(C(c3nnnn3C(C)(C)C)N3CC=C(c4ccc(F)cc4)CC3)cc12 (centres undefined) | 26.9% (active)
37 | O=S(=O)(NCCCc1ccccc1)c1cccc2nsnc12 | 0.135%
38 | CCOc1ccc(NC(=O)CNC(=O)COc2ccccc2)cc1 | 0.38%
39 | COc1cc(C(=O)NNC(=S)NC(=O)c2ccc(Cl)cc2)cc(OC)c1OC | 2.02%
40 | CCn1cc(/C=C/C(=O)Nc2ccn(Cc3c(F)c(F)cc(F)c3F)n2)cn1 | inactive

Row | SMILES | CPE inhibition
41 | Oc1cccc(/C=N/Nc2ncnc3c2ncn3Cc2ccccc2)c1 | inactive
42 | O=C(Oc1ccccc1C(=O)Nc1ccccc1)c1ccccc1Br | 1.84%
43 | Cc1nn(-c2ccccc2)c(N2CCCC2)c1/C=N/NC(=S)Nc1ccccc1F | 13.2% (active)
44 | Cc1ccc(N2C(=O)[C@@H]3C(C(=O)C(c4ccccc4)c4ccccc4)=NN[C@@H]3C2=O)cc1 | 0.425%
45 | O=C(COC(=O)c1cccc(NS(=O)(=O)c2ccc(F)c(F)c2)c1)NC(=O)NC1CCCCC1 | 3.8%
46 | O=C(Cn1c(COc2ccc(Cl)cc2)nc2ccccc21)NCC(F)(F)F | inactive
47 | N#Cc1c(NC(=S)NC(=O)c2ccccc2)sc2c1CCCC2 | 1.09%
48 | Cc1cc(C)c2c(c1)cc(C)c1nnc(SCC(=O)Nc3ccccc3N3CCOCC3)n12 | inactive
49 | CCN(CC)c1ccc(C(=O)OCC(=O)Nc2sccc2C#N)cc1 | inactive
50 | Cc1ccc(NC(=O)c2cnccn2)cc1S(=O)(=O)N(C)C | 1.06%
51 | Cc1ccc(-n2c(SCC(=O)Nc3cccc(S(N)(=O)=O)c3)nc3ccccc32)cc1 | 10.4%
52 | CC(C)c1ccc(NCCC(=O)c2ccc(Br)cc2)cc1 | inactive
53 | CNC(=O)/C(C#N)=C/c1c(N(Cc2ccccc2)Cc2ccccc2)nc2c(C)cccn2c1=O | 17% (active)
54 | Cc1cc(C(=O)COc2ccc(C#N)cc2)c(C)n1-c1ccc2c(c1)OCO2 | 9.11%
55 | CC(=O)NC(Cc1ccccc1)C(=O)OCC(=O)c1ccc(Br)cc1 (centres undefined) | inactive
56 | CC(C)CC1Nc2ncnc(N3CCN(c4ccccn4)CC3)c2N(Cc2ccc(Cl)cc2)C1=O (centres undefined) | 9.66% (active)
57 | Cc1ccc(C)c(Nc2ncnc(N)c2[N+](=O)[O-])c1 | 6.21%
58 | CCN(C(=O)COC(=O)c1cc(NS(=O)(=O)c2ccc(Cl)c([N+](=O)[O-])c2)ccc1O)C1CCCCC1 | 17.4% (active)
59 | Cc1ccccc1C(=O)NCCCCc1ccccc1 | 0.125%
